Measured values from article PMC4336329 (PLoS ONE, 2015).
About 14,000 (4.5%) of roughly 310,000 compounds showed an effect of 50% or more. The effect is printed as a negative number. What follows is part of a selection rich in strong results, with near analogues and random picks from the rest.

These molecules were tested against human ether-à-go-go-related gene (hERG) potassium channel (human, UniProt Q12809) (assay: primary screen, population patch clamp on CHO cells stably expressing hERG; higher = less effect of the substance).
Chain of human ether-à-go-go-related gene (hERG) potassium channel (Q12809 whole entry, looked up): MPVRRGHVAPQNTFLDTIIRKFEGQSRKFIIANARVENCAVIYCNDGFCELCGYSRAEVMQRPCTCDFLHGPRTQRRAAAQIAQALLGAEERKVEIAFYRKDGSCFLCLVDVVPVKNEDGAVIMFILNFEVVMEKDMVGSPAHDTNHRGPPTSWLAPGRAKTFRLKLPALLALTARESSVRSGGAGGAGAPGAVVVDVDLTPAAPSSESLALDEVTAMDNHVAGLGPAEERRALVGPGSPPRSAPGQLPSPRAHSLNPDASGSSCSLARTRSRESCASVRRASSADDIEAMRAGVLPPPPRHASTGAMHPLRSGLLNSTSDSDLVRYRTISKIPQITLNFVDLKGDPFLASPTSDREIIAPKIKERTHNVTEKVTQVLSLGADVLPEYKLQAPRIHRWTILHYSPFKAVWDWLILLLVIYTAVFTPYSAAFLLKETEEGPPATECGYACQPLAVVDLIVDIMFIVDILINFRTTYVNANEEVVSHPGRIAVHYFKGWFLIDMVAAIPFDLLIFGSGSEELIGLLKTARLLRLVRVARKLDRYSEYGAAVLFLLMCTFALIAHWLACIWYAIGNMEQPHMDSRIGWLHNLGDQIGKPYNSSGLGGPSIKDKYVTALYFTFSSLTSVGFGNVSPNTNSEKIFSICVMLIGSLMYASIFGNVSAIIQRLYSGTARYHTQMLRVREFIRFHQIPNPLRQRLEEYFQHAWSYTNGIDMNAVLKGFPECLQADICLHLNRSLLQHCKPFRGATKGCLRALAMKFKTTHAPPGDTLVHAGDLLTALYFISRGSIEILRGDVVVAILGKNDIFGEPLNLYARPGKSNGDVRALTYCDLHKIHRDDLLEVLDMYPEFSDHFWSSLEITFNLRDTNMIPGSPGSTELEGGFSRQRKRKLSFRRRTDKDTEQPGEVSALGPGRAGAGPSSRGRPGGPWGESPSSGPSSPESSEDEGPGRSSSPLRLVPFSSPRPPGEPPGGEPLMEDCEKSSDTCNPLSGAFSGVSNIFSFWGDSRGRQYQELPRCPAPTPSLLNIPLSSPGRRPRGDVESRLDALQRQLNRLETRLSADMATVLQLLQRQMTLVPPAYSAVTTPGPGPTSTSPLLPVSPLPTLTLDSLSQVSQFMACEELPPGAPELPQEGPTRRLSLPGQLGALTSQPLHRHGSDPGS
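Also: peak tail current of the secondary pulse compared with the same well before compound.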

SMILES | hERG current change (%, negative = inhibition) at 10uM
CCC(=O)N1CCN(c2ccccc2NC(=S)NC(=O)c2cccc([N+](=O)[O-])c2)CC1 | -69.9%
CCn1c(SCC(N)=O)nnc1-c1ccco1 | 3.15%
CC1CCN(c2ccc(C(=O)Nc3ccc4c(c3)OCO4)cc2[N+](=O)[O-])CC1 | 7.17%
Cc1ccc(C(=O)NC(=S)N2CCN(C)CC2)cc1 | -1.37%
Cc1nn(C2CCS(=O)(=O)C2)c(Cl)c1/C=C/C(=O)OCC(=O)c1cc(C)n(-c2ccc(F)cc2)c1C (stereo not drawn) | 4.11%
Cc1ccc(C(C)C)c(OCCCCN2CCNCC2)c1.O=C(O)C(=O)O | -6.77%
CC(Oc1ccc(F)cc1)C(=O)Nc1cc(S(=O)(=O)N2CCOCC2)ccc1N1CCCCC1 (stereo not drawn) | 6.32%
NC(=O)Cn1cc(C(=O)COc2ccccc2)c2ccccc21 | -3.45%
Cc1ccc(Cl)c(OCC(=O)Nc2ccccc2C(=O)NC2CC2)c1 | 3.5%
O=C(CC1C(=O)NCCN1C(=O)c1ccc([N+](=O)[O-])cc1)Nc1cccc(Cl)c1 (stereo not drawn) | -40.4%
CCn1cnc2cc(NCc3ccc(OC)cc3)ccc21 | -39.4%
COc1ccc(/C=C2\SC(=S)N(CCC(=O)Nc3ccccn3)C2=O)cc1OC | 26.2%
Cc1ccc(S(=O)(=O)N/N=C/c2ccc(C(=O)O)cc2)cc1 | 15.2%
O=S(=O)(Nc1ccc2c(c1)nc1n2CCN(Cc2ccccc2)C1)c1ccccc1 | -40.1%
CCc1nnc(NC(=O)CSc2ncc(-c3ccccc3)n2C)s1 | -0.226%
OC1(c2ccccc2F)CCN(Cc2nnnn2CCc2ccccc2)CC1 | 30.9%
O=C(NCCNC(=O)c1ccc(F)cc1)c1ccc(F)cc1 | 0.397%
Cc1ccc(S(=O)(=O)N(CC2CO2)c2cc(Cl)ccc2Cl)cc1 (stereo not drawn) | -6.93%
O=C(NCC1CCN(c2ccc(S(=O)(=O)N3CCOCC3)cc2)CC1)c1cccc(Cl)c1 | -12.4%
COc1ccc(/C=N/NC(=O)c2ccncc2)cc1CN1CCOCC1 | 3.71%
C/C=C(\C)C(=O)NCCN1C2=NC[C@H](Cc3ccccc3)N2C[C@@H]1Cc1ccc(OC)cc1 | -73.3%
CCOc1ccc(-c2c(C(=O)N/N=C/c3cccnc3)nnn2-c2nonc2N)cc1 | 9.94%

SMILES | hERG current change (%, negative = inhibition) at 10uM
CCc1nccn1CCC(=O)N1CCCC(N2CCN(c3cccc(Cl)c3)CC2)C1 (stereo not drawn) | -36.1%
Cc1cc(C)cc(C(=O)N(C)C2CCCN(Cc3ccccc3F)C2)c1 (stereo not drawn) | -13%
O=C(O)c1ccc(-c2nnn(Cc3ccccc3F)n2)cc1 | 58.7%
Cc1nc2cc(C(F)(F)F)ccc2n1C1CCN(Cc2nnnn2Cc2cccs2)CC1 | -36.6%
CN(C)CCCN(C(=O)COc1ccccc1)c1nc2ccc(Cl)cc2s1.Cl | -67.1%
COc1ccc(NC(=O)c2ccc(Cn3cc(Cl)cn3)cc2)cc1 | 1.21%
COc1ccccc1N1CCN(c2nc3ccccc3nc2C(C#N)C(=O)OC(C)C)CC1 (stereo not drawn) | -12%
Cc1cccc2cc(CN(CCN3CCCC3)C(=O)NC3CCCCC3)c(=O)[nH]c12 | -57%
CCC1(C(=O)OC)CCc2c(cc(OC)c3ccccc23)C1=O (stereo not drawn) | 3.07%
O=C(CSc1nc(N2CCOCC2)nc(N2CCOCC2)n1)Nc1ccccc1F | 19.2%
O=C(CCCOc1ccccc1)Nc1nncs1 | -5.59%
COc1ccccc1CNc1ncnc2cc(OC)c(OC)cc12 | -32%
CSCCC(NC(=O)c1ccc([N+](=O)[O-])cc1Cl)C(=O)OC(C)C(=O)NCc1ccco1 (stereo not drawn) | -61.7%
COc1ccc(Cl)cc1NS(=O)(=O)c1cn(C)nc1C | 7.1%
O=C1/C(=C/c2cccs2)SC(=S)N1N1CCOCC1 | 5.26%
O=C1N(Cc2cccc(Cl)c2)C[C@@H]2C[C@@H](c3cccc4ncccc34)N3CCC[C@@]123 | -48.8%
CCC(=O)c1ccc(N2CCCC2)c(F)c1 | 6.95%
Cc1[nH]n2c(=O)c3c(nc2c1-c1ccccc1)CCC3 | 0.138%
C(=N\c1nc2ccccc2n1CCN1CCOCC1)/c1cccs1 | -20.7%
O=C(CN1C(=O)C2C3C=CC(C3)C2C1=O)N1CC=C(c2ccccc2)CC1 (stereo not drawn) | -10.1%
CC(C)CCN(CCC(C)C)CC(O)Cn1c2ccccc2c(=O)c2ccccc21 (stereo not drawn) | -22%
COc1cccc(/C(C)=N/Nc2ncc(Cl)cc2Cl)c1 | -10.3%

SMILES | hERG current change (%, negative = inhibition) at 10uM
O=C(C1=C(O)C(=O)N(CC2CCCO2)C1c1ccc(Cl)cc1)c1ccco1 (stereo not drawn) | 12.3%
O=C1CC(NS(=O)(=O)c2ccc([N+](=O)[O-])cc2)CN1c1ccc2c(c1)OCCO2 (stereo not drawn) | -1.64%
CCOC(=O)C1CCN(C(=O)CCNC(=O)c2cc(OC)c(OC)c(OC)c2)CC1 | 10.9%
O=C(CN(c1ccccc1)S(=O)(=O)c1ccccc1[N+](=O)[O-])Nc1ccccc1C(=O)N1CCOCC1 | 3.76%
CCc1nc2ccc(C(=O)NCCc3ccc(OC)c(OC)c3)cc2nc1CC | -0.0865%
COc1cc(NC(=O)C23CC4CC(C2)CC(n2cnc([N+](=O)[O-])n2)(C4)C3)cc(OC)c1 | -66.7%
CCN(CC)C(=O)C1CCCN(Cc2ccc(N(C)C)cc2)C1 (stereo not drawn) | -12.5%
Cl.c1ccc(Nc2nc(NCc3ccco3)c3ccccc3n2)cc1 | -71%
Cc1ccnc(NC2CCCCC2)c1 | 20.4%
CSc1ncc(Cl)c(C(=O)Nc2ccccc2C)n1 | 6.48%
Cc1ccc(CN2CCSc3ccc(C(=O)N4CCC5(CC4)OCCO5)cc32)cc1 | -49.1%
Cc1ccc(SCC(=O)Nc2ccc(N3CCN(c4ccccc4)CC3)c(F)c2)cc1 | 10.3%
CCOc1ccc(C(=O)Nc2c(C(=O)N3CCC(N4CCCCC4)CC3)oc3ccccc23)cc1 | -83.2%
COc1cccc(OC)c1OCCN1CCN(C(=O)c2ccco2)CC1.Cl | -16.2%
CN1Cc2c(N3CCOCC3)nc(SCCC#N)c(C#N)c2CC1(C)C | -2.45%
Cc1ccc(/C=N/c2sc3c(c2C(N)=O)CCCC3)o1 | 23.3%
O=C(O)CCC1(c2ccccc2)NC(=O)NC1=O (stereo not drawn) | 2.53%
O=S(=O)(c1ccc2c(c1)nc(COc1ccc(Cl)cc1)n2CC1CCCO1)N1CCOCC1 (stereo not drawn) | -65.2%
CSc1cccc(NC(=O)/C=C/c2ccccc2)c1 | -7.06%
CCC(=O)N(CCc1ccc(OC)c(OC)c1)Cc1cc2ccc(C)cc2n2nnnc12 | -76.8%
CCOc1ccc(NC(=O)NCCN2CCN(c3cccc(C)c3C)CC2)cc1 | -24.3%
O=C(C1=C[C@@H](c2ccc(Br)cc2)C[C@@H](OCCCCO)O1)N1CCN(Cc2ccc3c(c2)OCO3)CC1 | -55.3%

SMILES | hERG current change (%, negative = inhibition) at 10uM
COc1ccc(OCC(=O)N2CCN(C(=O)c3cccs3)CC2)cc1 | -43.3%
CCN(CC)CCOc1ccccc1OC.O=C(O)C(=O)O | -11%
Fc1ccc(NCc2ccccc2F)cc1Cl | -139%
CCN(c1cccc(C)c1)S(=O)(=O)c1cnc[nH]1 | 9.23%
CCOC(=O)c1c(NCc2ccc3c(c2)OCO3)c2ccccc2[nH]c1=O | -10.8%
CC(=O)Nc1ccc(C(=O)OCc2ccc(F)cc2)cc1 | -10.9%
C=CCn1c(=O)c2ccccc2n2c(SCc3nc4ccccc4s3)nnc12 | -34.4%
Clc1nccnc1N/N=C/c1ccc(Br)cc1 | -50.3%
CCN1CCN(c2nc3ccccc3nc2C(C#N)C(=O)OCc2ccccc2)CC1 (stereo not drawn) | -73.7%
O=C(CCC(=O)NNC(=O)c1ccc([N+](=O)[O-])cc1)NCc1ccccc1 | 10.9%
CC(NS(=O)(=O)c1ccc(Br)cc1)C(c1cccs1)N1CCN(C)CC1 (stereo not drawn) | -53.2%
COc1cccc(CN(CC(=O)NCc2ccccc2)S(=O)(=O)CCl)c1 | -16.8%
CCCCSCCCNC(=O)c1ccc(CS(=O)(=O)c2ccc(OC)cc2)o1 | -59.6%
O=C(NCC1OCCc2ccccc21)c1ccc(NC(=O)c2cccc(Br)c2)cc1 (stereo not drawn) | 2.42%
O=S(=O)(/N=C(/Nc1cccc2ccccc12)c1ccc(F)cc1)c1ccccc1 | -42.8%
COc1ccc(-c2[nH]ncc2CN2CCCC(C(=O)c3cccc(OC)c3)C2)cc1 (stereo not drawn) | -67.3%
O=C(Nc1ccc(Br)cc1)C1C2C=CC3(O2)C1C(=O)N(CCN1CCOCC1)C3C(=O)NC1CCCCC1 (stereo not drawn) | -3.6%
O=C(Nc1ccc(N2CCN(C(=O)c3ccco3)CC2)cc1)c1ccco1 | 20.7%
CCN(CC)S(=O)(=O)c1ccc(S(=O)(=O)N2CCN(CCC#N)CC2)cc1 | 8.45%
O=C(O)c1ccc(NNC(=S)Nc2cc(C(F)(F)F)ccc2Cl)cc1 | 19.4%
O=C(CC1OC(=O)c2ccccc21)Nc1cc(Cl)ccc1N1CCCC1 (stereo not drawn) | -8.18%
